This is part of a sample that, as a whole, favours compounds with a hit. Of some 83,000 tested, about 20% had one in any assay.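 Note: values are percent growth. 100 is the growth of untreated cells, values between 100 and 0 indicate rising inhibition; between -100 and 0 indicates cell death.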 Calls of active or inactive are those of the source. The calls were made as follows: active = growth percent below 10; inactive = the rest.
System: NCI/ADR-RES ovarian
Experiment: NCI-60 one-dose screen, 48 h (100 = growth as untreated, 0 = no growth, -100 = all killed)
Details: 10 µM unless noted

Row | Structure (SMILES) | growth
1 | CCNC(=O)N1CCc2cc(OC)c(OCCc3ccc(OC)nc3)cc2C1c1ccc(OC)cc1C (centres undefined) | 23.5% (inactive)
2 | C=CCn1c(-c2nc3ccc(C(=C(C#N)C#N)c4ccccc4)cc3[nH]2)cc2cc(Br)ccc21 | 54.2% (inactive)
3 | Cc1ccc(S(=O)(=O)NCCNc2nc(Nc3ccc(N4CCN(C)CC4)cc3)nc3ccsc23)cc1 | 100% (inactive)
4 | COc1cc2nc(Cl)nc(Nc3cccc(C4=Nc5c(N)nc(N)nc5NC(c5ccc(Cl)cc5)C4)c3)c2cc1OC (centres undefined) | 80.1% (inactive)

— PubChem BioAssay (NCI)
